Jurkat NFkB inh – inhibitors of the PMA/ionomycin-induced NF-kB reporter in Jurkat cells. PMA/ionomycin-induced NF-kB luciferase reporter, luminescence. inhibition, % at 4 µM. 330,000 tested, 0.53% active; in the data active means inhibition above about 50%
Gli-Sufu antag – Gli-Sufu pathway antagonism | Sufu-KO-LIGHT fibroblasts, Gli luciferase reporter luminescence | inhibition, % at 5 µM | 340,000 tested, 0.74% active;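 active means inhibition above about 55%, limit read from the data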;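 further: 0% = DMSO-treated cells and 100% = wells with medium but no cells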
697 NFkB inh – inhibitors of the PMA/ionomycin-induced NF-kB reporter in 697 B cells; 330,000 tested, 0.33% active; 697 B-cell NF-kB luciferase reporter, 16 h; inhibition, % at 4 µM; in the data active means inhibition above about 35%
CSC inhib – cancer stem cell inhibition; 300,000 tested, 1.1% active; cancer stem cell-like cells viability, luminescence; inhibition, % at 7.5 µM; AID 2717; in the data active means inhibition above about 75%; tested in HMLE shEcad cells
Mdm2-MdmX inh – disrupts the human Mdm2-MdmX interaction; O15151+Q00987; SaOS-2 split-luciferase Mdm2/MdmX complementation, luminescence; inhibition, % at 8 µM; 330,000 tested, 3% active;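 active means inhibition of at least 50% at 8 µM in the primary screen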
Target sequence (O15151 whole entry, looked up): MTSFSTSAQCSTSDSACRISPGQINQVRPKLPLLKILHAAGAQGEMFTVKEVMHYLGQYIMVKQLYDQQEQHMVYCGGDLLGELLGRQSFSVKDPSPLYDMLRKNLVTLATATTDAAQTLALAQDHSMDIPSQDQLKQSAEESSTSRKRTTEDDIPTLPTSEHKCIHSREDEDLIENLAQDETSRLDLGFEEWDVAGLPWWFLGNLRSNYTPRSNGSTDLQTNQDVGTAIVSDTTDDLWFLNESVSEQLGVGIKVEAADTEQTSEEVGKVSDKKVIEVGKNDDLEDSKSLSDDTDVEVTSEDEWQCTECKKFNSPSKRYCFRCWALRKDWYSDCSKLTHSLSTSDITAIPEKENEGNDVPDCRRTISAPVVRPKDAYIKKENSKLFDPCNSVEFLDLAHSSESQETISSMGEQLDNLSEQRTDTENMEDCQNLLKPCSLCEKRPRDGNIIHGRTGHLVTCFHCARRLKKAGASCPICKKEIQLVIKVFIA
Target sequence (Q00987 whole entry, looked up): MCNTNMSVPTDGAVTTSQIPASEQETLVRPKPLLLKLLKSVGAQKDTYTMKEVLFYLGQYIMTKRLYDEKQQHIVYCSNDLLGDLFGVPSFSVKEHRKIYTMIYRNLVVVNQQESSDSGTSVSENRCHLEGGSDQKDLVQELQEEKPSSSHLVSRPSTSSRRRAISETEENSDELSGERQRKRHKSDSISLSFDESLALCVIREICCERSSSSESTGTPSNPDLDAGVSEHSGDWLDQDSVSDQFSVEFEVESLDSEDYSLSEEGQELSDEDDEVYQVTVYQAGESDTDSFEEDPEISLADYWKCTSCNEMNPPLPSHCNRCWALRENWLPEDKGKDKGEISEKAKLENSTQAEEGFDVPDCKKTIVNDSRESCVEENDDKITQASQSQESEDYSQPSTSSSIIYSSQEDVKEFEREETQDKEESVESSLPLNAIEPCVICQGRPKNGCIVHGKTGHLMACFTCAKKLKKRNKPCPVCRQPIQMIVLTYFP
Beta cell apopt – blocks beta cell apoptosis | INS-1E cytokine-induced death, ATP luminescence, 48 h; percent of positive-control rescue, neutral wells zero | protection from apoptosis, % (test concentration not listed) | 300,000 tested, 0.8% active | AID 435005;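 active means Every replicate reaches about 75%, or at least half do and their mean reaches it too, limit read from the data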;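 further: 0% = cytokine-treated negative control wells and 100% = positive control rescue; higher means more ATP so stronger rescue from cytokine killing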
An asterisk follows results filed as active. Hits are enriched below; roughly 4.5% of the tested compounds scored in any of these assays.

Screening Fc1cccc(Cl)c1-c1nnc2ccc3ccccc3n12 returned Jurkat NFkB inh -12, Gli-Sufu antag 4, 697 NFkB inh -80, CSC inhib -6, Mdm2-MdmX inh 23 and Beta cell apopt 101*.
Screening COc1ccc(-c2sc3ccccc3c2/C=C/c2ccc(N)cc2)cc1 returned Jurkat NFkB inh -8, Gli-Sufu antag 18, 697 NFkB inh -12, CSC inhib 97*, Mdm2-MdmX inh -40 and Beta cell apopt 0.
For O=C(CNC(=O)c1ccccc1)Oc1cccc(Cl)c1 the results were Jurkat NFkB inh 8, Gli-Sufu antag -1, 697 NFkB inh -1, CSC inhib -11, Mdm2-MdmX inh 16 and Beta cell apopt -6.
For COc1ccc(CN(C)CC2CCCN(CCc3ccccc3C)C2)cc1O (centres undefined) the results were Jurkat NFkB inh 4, Gli-Sufu antag 20, 697 NFkB inh -13, CSC inhib 10 and Mdm2-MdmX inh 4.
For CC(C)Cc1ccccc1S(N)(=O)=O the results were Jurkat NFkB inh -8, Gli-Sufu antag -6, 697 NFkB inh -6, CSC inhib -7, Mdm2-MdmX inh -11 and Beta cell apopt -5.
Screening Cc1ccc(/C=C/C(=O)NC2CCCCCCC2)o1 returned Jurkat NFkB inh -2, Gli-Sufu antag -7, 697 NFkB inh -37, CSC inhib 145*, Mdm2-MdmX inh -5 and Beta cell apopt 6.
Screening COc1cccc(S(=O)(=O)N2CCN(Cc3ccc4c(c3)OCO4)CC2)c1 returned Jurkat NFkB inh 1, Gli-Sufu antag -4, 697 NFkB inh 15, CSC inhib -7, Mdm2-MdmX inh 3 and Beta cell apopt 0.
For O=c1cc(N2CCCCC2)c(-c2ccccc2)nn1Cc1ccc(Cl)cc1 the results were Jurkat NFkB inh 9, Gli-Sufu antag -1, 697 NFkB inh 0, CSC inhib 103* and Mdm2-MdmX inh 44.
CC(=O)Nc1ccc(N2C(=O)CSC2c2cccc(Br)c2)cc1 (centres undefined) was read as Jurkat NFkB inh 18, Gli-Sufu antag -8, 697 NFkB inh 3, CSC inhib 11, Mdm2-MdmX inh 16 and Beta cell apopt 1.
`CCC(CO)Oc1cc(NCc2ccc(Cl)cc2Cl)c2ncn(C(C)C)c2c1` (centres undefined) gave Jurkat NFkB inh -4, Gli-Sufu antag 19, 697 NFkB inh -6, CSC inhib 111*, Mdm2-MdmX inh 37 and Beta cell apopt 7.
CCS(=O)(=O)Nc1ccc(-c2cc(-c3ccccc3)c3cc(C)ccc3n2)cc1 was read as Gli-Sufu antag 4, CSC inhib 85* and Beta cell apopt 5.
Screening CCCOc1cc(NCc2ccccc2)c2ncn(C(C)C)c2c1 returned Jurkat NFkB inh 5, Gli-Sufu antag 3, 697 NFkB inh 1, CSC inhib 46, Mdm2-MdmX inh 34 and Beta cell apopt 124*.
For Cc1ccc(C(=O)CN(CCC(=O)O)C(=O)c2ccncc2)cc1 the results were Jurkat NFkB inh -14, Gli-Sufu antag -7, 697 NFkB inh -4, CSC inhib -4, Mdm2-MdmX inh 1 and Beta cell apopt 1.
`COc1ccc(-c2csc(NC(=S)NC(=O)/C=C/c3ccco3)n2)cc1OC` gave Gli-Sufu antag -9, CSC inhib 79* and Beta cell apopt 29.
CCNC(=O)NC(=O)C(C)OC(=O)c1oc2ccccc2c1CSC1CCCCC1 (centres undefined) was read as Jurkat NFkB inh 4, Gli-Sufu antag 11, 697 NFkB inh 15, CSC inhib 18, Mdm2-MdmX inh 15 and Beta cell apopt 4.
`Nc1c(C(=O)c2ccccc2)sc2nsc(SCCN3CCCC3)c12` gave Jurkat NFkB inh -2, Gli-Sufu antag 12, 697 NFkB inh -2, CSC inhib 89*, Mdm2-MdmX inh 19 and Beta cell apopt -10.
For O/N=C(\c1ccccc1)c1nccc2ccccc12 the results were Jurkat NFkB inh 14, Gli-Sufu antag -5, 697 NFkB inh 6, CSC inhib -10, Mdm2-MdmX inh 13 and Beta cell apopt -12.
`COc1ccc(/C=N/N2C(=O)CSC2=S)cc1` gave Jurkat NFkB inh 5, Gli-Sufu antag 3, 697 NFkB inh -4, CSC inhib 5, Mdm2-MdmX inh -5 and Beta cell apopt 6.
CCOc1ccc(OCc2cccc(C(=O)Nc3ccc(CN4CCCCC4)cc3)c2)cc1 was read as Jurkat NFkB inh -18, Gli-Sufu antag -54, 697 NFkB inh -1, CSC inhib 79*, Mdm2-MdmX inh 46 and Beta cell apopt 19.
Cn1c(CCCNC(=O)c2ccco2)nc2ccccc21 was read as Gli-Sufu antag 20.
For O=C1N/C(=N\N=C\c2ccccn2)SC1Cc1cccc(SC(F)F)c1 (centres undefined) the results were Jurkat NFkB inh -9, Gli-Sufu antag 2, 697 NFkB inh -9, CSC inhib 111*, Mdm2-MdmX inh 48 and Beta cell apopt 63.
For Cc1ccc(OCCn2ccnc2)c(C)c1 the results were Jurkat NFkB inh -13, Gli-Sufu antag -3, 697 NFkB inh 2, CSC inhib 2, Mdm2-MdmX inh 11 and Beta cell apopt 0.
For CCC(=NCc1ccc(Cl)c(Cl)c1)c1nc(-c2ccco2)oc1O the results were Jurkat NFkB inh -14, Gli-Sufu antag 7, 697 NFkB inh -15, CSC inhib 102*, Mdm2-MdmX inh 15 and Beta cell apopt 5.
Screening Cc1cccc(CN2C(=O)[C@@H]3Cc4c([nH]c5ccccc45)C(C)(C)N3C2=O)c1 returned Jurkat NFkB inh 16, Gli-Sufu antag -10, 697 NFkB inh 8, CSC inhib 76* and Mdm2-MdmX inh 24.
Screening Cn1nc(C(F)(F)F)c(-c2ccc(F)cc2)c1NC(=O)c1ccco1 returned Jurkat NFkB inh 10, Gli-Sufu antag -5, 697 NFkB inh 9, CSC inhib 1 and Mdm2-MdmX inh 15.
For Cc1c(S(=O)(=O)Nc2ccc(Oc3ccccc3)cc2)c(=O)n(C)c(=O)n1C the results were Jurkat NFkB inh 12, Gli-Sufu antag 13, 697 NFkB inh -5, CSC inhib 3, Mdm2-MdmX inh 0 and Beta cell apopt -4.
Screening CC(C)NC(=O)N(C)C[C@H]1Oc2c(cccc2N(C)C)C(=O)N([C@H](C)CO)C[C@@H]1C returned Jurkat NFkB inh -2, Gli-Sufu antag 18, 697 NFkB inh 3, Mdm2-MdmX inh -2 and Beta cell apopt 8.
